For 15 compounds, Potency results are on record in PubChem BioAssay (NCATS).

Where “and” joins values, the source holds several entries; their conditions need not be identical. Identical values can stand only once. Results filed as inconclusive are left out. Calls of active or inactive are those of the source. Calls follow the shape of the dose curve; as a rule, active = well fitted curve in the direction sought with a large enough effect; inconclusive = small, poorly fitted or top-dose-only effect, or another doubt; inactive = no such curve, though single readings can be large; an effect the other way counts as inactive or inconclusive.

The target of test [1] is N-terminal Xaa-Pro-Lys N-methyltransferase 1 (Homo sapiens) (UniProt Q9BV86). As to the kind of experiment: qHTS Assay for Inhibitors of N-terminal methyltransferase 1 (NTMT1): LOPAC validation of the NTMT1 SAHH-coupled ThioGlo3 Assay (AID 1347143).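 Also: SAH from peptide methylation measured as thiol fluorescence via SAHH coupling and ThioGlo3; nearly all actives have a fitted effect of over 70% in size.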 Also: potency is read from the fitted curve at half-maximal effect. The settings on record: recombinant NTMT1, SAHH-coupled ThioGlo3 fluorescence; series mostly up to 114 µM. In short, it runs like this:
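Recombinant human NTMT1 (125nM) was pre-incubated 1 min at room temperature with compounds over a concentration range, then a mix of 100uM SAM, 10uM SAHH and 15uM ThioGlo3 (concentrations in added reagent) was added. ThioGlo3 fluorescence (ex 340/em 450nm) after 30 min was normalized to the initial reading.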

For test [2], the system named is Zika virus NS2B-NS3 protease (unlinked). Put plainly: Optimization of GU AMC qHTS for Zika virus inhibitors: Unlinked NS2B-NS3 protease assay (AID 1347151). Also: nearly all actives have a fitted effect of over 80% in size. To be noted: recombinant ZIKV NS2B-NS3 protease, fluorogenic AMC substrate; series mostly up to 52.5 µM. In short, it runs like this:
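Unlinked protease (25 nM final); buffer 10 mM Tris-HCl pH 8.0 + 0.01% Tween 20; AMC substrate; 15 min RT, dark; Δfluorescence normalized to no-inhibitor/no-enzyme controls; 4-parameter Hill fit.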
On the technique in general: qHTS replaces the single test concentration by a dilution series.

The test system of test [3] is Zika virus NS2B-NS3 protease. As to the kind of experiment: Primary screen GU AMC qHTS for Zika virus inhibitors (AID 1347154). Also: nearly all actives have a fitted effect of over 70% in size. Also: potency is read from the fitted curve at half-maximal effect. To be noted: Zika NS2B-NS3 unlinked protease, AMC fluorogenic substrate; series mostly up to 54.1 µM. In short, it runs like this:
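Unlinked Zika NS2B hydrophilic domain–NS3 protease complex at 25 nM in 10 mM Tris-HCl pH 8.0, 0.01% Tween 20, with an AMC peptide substrate. Fluorescence change (340/450 nm) over 15 min at room temperature, normalized to controls, fitted to 4-parameter Hill.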

Another test addresses Furin (Homo sapiens) (UniProt P09958). As to the kind of experiment: Furin counterscreen qHTS for Zika virus inhibitors (AID 1347149). Also: nearly all actives have a fitted effect of over 70% in size. Also: potency is read from the fitted curve at half-maximal effect. To be noted: furin enzymatic counterscreen, fluorogenic substrate; series mostly up to 57.5 µM. In outline:
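Fluorogenic cleavage of BOC-RVRR-AMC (2 microM final, Km ~15 µM) was monitored (ex 340, em 450 nm) at 37C after 15 min RT preincubation of 5 nM furin with compounds in HEPES pH 7.0 buffer with CaCl2 and Triton X-100. Percent inhibition was fitted to a 4-parameter Hill curve.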
(In general: Counterscreens check selectivity or assay interference.)

Test [4] relates to Zika virus NS2B-NS3 protease (linked construct). Put plainly: Confirmatory screen NINDS AMC qHTS for Zika virus inhibitors (AID 1347152). Also: potency is read from the fitted curve at half-maximal effect; nearly all actives have a fitted effect of over 70% in size. To be noted: Purified linked NS2B-NS3, AMC substrate fluorescence; series mostly up to 56.6 µM. In short, it runs like this: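 Enzyme (1 nM, linked construct) was preincubated with compound for 15 minutes at room temperature in 10 mM Tris-HCl pH 8.0 with 0.01% Tween 20. Bz-Nle-Lys-Arg-Arg-AMC was then added to 10 microM, and AMC fluorescence was recorded immediately and after 15 minutes.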

Test [5] relates to Zika virus NS2B-NS3 protease (unlinked complex). Put plainly: Confirmatory screen GU AMC qHTS for Zika virus inhibitors (AID 1347153). Also: nearly all actives have a fitted effect of over 70% in size.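 As to Potency: enzyme at 25 nM with substrate at 10 µM below its Km of 18.3 µM; potency is read from the fitted curve at half-maximal effect.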 The settings on record: Recombinant NS2B-NS3 protease, AMC substrate fluorescence; series mostly up to 57.1 µM. In short, it runs like this: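 Fluorescence change (ex 340/em 450 nm) over 15 min, ~20% substrate conversion, normalized to no-inhibitor and no-enzyme controls, then Hill-fitted. Unlinked protease at 25 nM; AMC peptide 10 µM.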

A short description of test [6]: Confirmatory screen GU Rhodamine qHTS for Zika virus inhibitors qHTS (AID 1347157). To be noted: purified enzyme assay, Rhodamine110 substrate fluorescence, 15 min. From the text:
Avindra Nath, Ph.D., National Institute of Neurological Disorders and Stroke (NINDS), Bethesda, MD
Radhakrishnan Padmanabhan, Ph.D., Georgetown University (GU), Washington D.C.
Zika Virus causes congenital defects, including microcephaly and is associated with Guillain-Barre syndrome, eningoencephalitis and myelitis in infected adult. […] Using a target-based approach, we hope to establish a screening paradigm to uncover novel, cell-active NS2B-NS3 protease (Zika Virus) specific inhibitors from NCATS' collection of small molecules using qHTS.
Four assay panel was created to identify potential Zika Virus inhibitors. […]
Briefly, 3 microL of enzyme (25 nM final concentration), in assay buffer (10 mM Tris-HCl pH 8.0 with 0.01% Tween 20) were dispensed into a 1,536-well solid-bottom black plate (Greiner Bio One, Monroe, NC). […] Plates were then immediately read on a ViewLux High-throughput CCD imager (PerkinElmer, Waltham, MA) equipped with FITC fluorescence optics (480(20) nm excitation, 540(25) nm emission), then incubated (room temperature, protected from light) for 15 minutes (~15% conversion). The change in fluorescence intensity over the 15-minute reaction period was normalized against no-inhibitor and no-enzyme controls and the resulting percent inhibition data were fitted to a 4-parameter Hill equation. […]

Test [7] is described as follows: ZIKV-mCherry secondary qHTS for Zika virus inhibitors (AID 1347158). Also: potency is read from the fitted curve at half-maximal effect. To be noted: Vero cells, ZIKV-mCherry infection imaging, 48-72 h; series mostly up to 32.6 µM. In short, it runs like this: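 Vero cells, 5,000/well, plated overnight at 37 °C, then compound added and infected with recombinant ZIKV-mCherry at MOI 1 for 48-72 h. PFA-fixed, Hoechst nuclear stain, high-content imaging; cells with mCherry intensity above 450 RFU scored infected, reported as percent infection.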

A short description of test [8]: Confirmatory screen NINDS Rhodamine qHTS for Zika virus inhibitors (AID 1347161). Also: potency is read from the fitted curve at half-maximal effect; nearly all actives have a fitted effect of over 60% in size. To be noted: purified enzyme assay, Rhodamine110 substrate fluorescence, 15 min; series mostly up to 114 µM. In short, it runs like this:
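Purified linked NS2B-NS3 protease (NS2B hydrophilic domain joined to NS3 protease by flexible linker), 25 nM in 10 mM Tris-HCl pH 8.0, 0.01% Tween 20. Compounds titrated, 15 min preincubation at room temperature; 1.5 microM Rhodamine110 substrate, FITC fluorescence change over 15 min.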

Chain of N-terminal Xaa-Pro-Lys N-methyltransferase 1 (Homo sapiens) (Q9BV86 whole entry, looked up): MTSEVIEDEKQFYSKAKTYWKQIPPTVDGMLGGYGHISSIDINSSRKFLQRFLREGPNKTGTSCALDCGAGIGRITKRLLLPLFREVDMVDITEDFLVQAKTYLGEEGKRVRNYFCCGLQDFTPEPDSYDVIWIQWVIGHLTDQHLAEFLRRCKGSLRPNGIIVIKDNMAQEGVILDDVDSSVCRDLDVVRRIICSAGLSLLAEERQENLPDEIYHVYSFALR
Chain of Furin (Homo sapiens) (P09958 whole entry, looked up): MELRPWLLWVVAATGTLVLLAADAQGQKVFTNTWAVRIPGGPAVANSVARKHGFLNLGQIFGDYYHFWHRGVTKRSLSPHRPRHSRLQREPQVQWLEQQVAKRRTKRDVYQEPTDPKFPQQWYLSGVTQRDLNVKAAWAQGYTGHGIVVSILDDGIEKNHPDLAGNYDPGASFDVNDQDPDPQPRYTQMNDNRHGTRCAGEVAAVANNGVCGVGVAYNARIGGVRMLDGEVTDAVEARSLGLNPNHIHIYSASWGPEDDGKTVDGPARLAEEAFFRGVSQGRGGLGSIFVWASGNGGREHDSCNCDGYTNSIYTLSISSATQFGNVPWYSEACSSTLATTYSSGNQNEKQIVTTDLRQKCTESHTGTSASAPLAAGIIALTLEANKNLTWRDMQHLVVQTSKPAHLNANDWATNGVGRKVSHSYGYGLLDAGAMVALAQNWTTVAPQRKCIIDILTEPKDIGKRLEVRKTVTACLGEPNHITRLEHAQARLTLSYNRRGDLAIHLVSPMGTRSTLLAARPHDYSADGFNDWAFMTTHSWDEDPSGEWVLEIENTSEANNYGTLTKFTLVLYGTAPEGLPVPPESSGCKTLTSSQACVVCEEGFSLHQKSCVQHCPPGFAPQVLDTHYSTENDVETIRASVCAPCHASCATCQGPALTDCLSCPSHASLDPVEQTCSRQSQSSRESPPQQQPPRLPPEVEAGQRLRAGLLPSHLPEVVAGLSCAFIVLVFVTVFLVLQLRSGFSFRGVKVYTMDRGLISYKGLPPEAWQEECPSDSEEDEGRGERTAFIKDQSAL

As to `CC[C@H](C)C(=O)O[C@H]1CCC=C2C=C[C@H](C)[C@H](CC[C@@H]3C[C@@H](O)CC(=O)O3)[C@H]21`, the Potency entry in test [1] and in [2] was “inactive” throughout.

As to `CN1C2CCC1CC(OC(=O)c1c[nH]c3ccccc13)C2` (stereo not given), the Potency entry in test [1] and in test [2] was “inactive” throughout.

As to `C1CCc2nnnn2CC1`, the Potency result in [1], in test [2] and in [3] was “inactive” throughout.

Take `O=C(O)c1cc2cc(Cc3cccnc3)ccc2o1`: the Potency result in test [1] and in test [2] was “inactive” each time.

Take `C[C@@H]1C(=O)NC2=Nc3cccc(Cl)c3CN21`: the Potency entry in test [1] and in test [2] was “inactive” throughout.

Take `C[N+]1(CCCCC[N+]2(C)CCCC2)CCCC1`: the Potency entry in test [1] and in test [2] was “inactive” throughout.

For the compound `CCC(NC(C)C)C(O)c1ccc(O)c(O)c1` (stereo not given), the Potency result in [2] was “inactive”.

As for `CN1CCCC(CC2c3ccccc3Sc3ccccc32)C1` (stereo not given), the Potency entry in [3] is “inactive”.

Consider `O=C(Nc1ccc(Oc2ccc(Cl)cc2)c(Cl)c1)c1cc(I)cc(I)c1O`, for which the Potency entry with Furin (Homo sapiens) was “inactive”. The Potency in test [4] was 13.6 µM (active); in [5], 21.5 µM (active); in [3], 14.1 µM (active); in test [6] it was 6.31 µM (active); in [7], 11.2 µM (active); in test [8], 20 µM (active) and 3.93 µM (active).

Turning to `Oc1ccc(O)cc1`, the Potency in test [1] was 31.6 µM (active). The Potency result in test [2] and in [3] was “inactive” throughout.

`COc1cc(OC)cc(OC)c1`: the Potency result in [3] was “inactive”.

In the case of `Nc1cc(Cl)c(NC2=NCCN2)c(Cl)c1`, the Potency entry in [1] and in test [2] was “inactive” each time.

On to `CCCn1c(=O)[nH]c(=O)c2[nH]cnc21`, for which the Potency entry in [1] and in test [2] was “inactive” each time.

As for `Nc1nc2ncc(CNc3ccc(C(=O)N[C@@H](CCC(=O)O)C(=O)O)cc3)nc2c(=O)[nH]1`, the Potency was 21.5 µM (active) in the test with Furin (Homo sapiens), 18.1 µM (active) in test [3] and 55.3 µM (active) in test [8]. The Potency entry in [5] was “inactive”.

For the compound `C[C@H]1[C@H](NC(=O)/C(=N/OC(C)(C)C(=O)O)c2csc(N)n2)C(=O)N1S(=O)(=O)O` (stereo in doubt), the Potency result in test [3] is “inactive”.
